Compound activity (PubChem)
APE1 inh-1: blocks human APE1 abasic DNA cleavage; P27695; recombinant APE1, TAMRA/BHQ-2 abasic DNA cleavage fluorescence; Potency, µM (doses to about 65.8 µM), for inactives: at the highest dose activity change, negative = inhibition, actives largely listed as inhibitors; 350,000 compounds, 0.35% hits;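 also: plate controls were vehicle for no effect and reference inhibitor for full effect; nearly all actives have a fitted effect of over 55% in size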
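Activity was derived from the fluorescence gain between first and third kinetic reads (60 s intervals, ex 525/em 598 nm) after 50 nM THF-abasic TAMRA/BHQ-2 duplex was added to 0.75 nM APE1 preincubated 15 min with compound.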
FEN1 inh: blocks human flap endonuclease 1; Recombinant FEN1 flap cleavage, fluorescence, 15 min; Potency, µM (highest dose often 114 µM), without a hit: top-dose activity change, negative = inhibition, most hits filed as inhibitors; 390,000 compounds, 0.35% hits; AID 588795; also: nearly all actives have a fitted effect of over 65% in size
Target sequence (P39748 whole entry, looked up): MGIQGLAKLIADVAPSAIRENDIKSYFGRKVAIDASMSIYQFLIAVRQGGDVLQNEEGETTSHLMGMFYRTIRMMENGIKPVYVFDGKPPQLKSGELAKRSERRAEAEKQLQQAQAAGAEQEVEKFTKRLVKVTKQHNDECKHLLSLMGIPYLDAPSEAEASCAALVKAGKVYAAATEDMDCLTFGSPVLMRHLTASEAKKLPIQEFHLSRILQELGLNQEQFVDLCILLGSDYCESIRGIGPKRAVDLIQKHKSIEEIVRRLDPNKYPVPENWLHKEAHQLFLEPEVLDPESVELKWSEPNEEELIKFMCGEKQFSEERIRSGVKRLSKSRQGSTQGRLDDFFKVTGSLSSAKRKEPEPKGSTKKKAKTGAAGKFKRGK
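Concentration–response screening of FEN1 (10 nM): 15 min compound preincubation at room temperature, reaction started with 50 nM substrate and read at 0 and 15 min. Corrected, normalized data were fitted by a four-parameter Hill equation.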
WRN helicase inh: inhibitors of human WRN helicase. Q14191. WRN helicase unwinding, fluorescent forked duplex, kinetic. Potency, µM (series often up to 114 µM), inactives show at the highest dose activity change, negative = inhibition, hits mostly inhibitors. 360,000 compounds, 0.46% hits; also: nearly all actives have a fitted effect of over 55% in size
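Screening of the MLSMR collection measured strand separation of a quenched forked DNA duplex (100 nM) by 20 nM WRN with 2 mM ATP, all final. Compounds were preincubated with enzyme 15 min at room temperature.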
RECQ1 helicase: RECQ1 (human) helicase inhibition; AID 2549; RECQ1 DNA unwinding, red fluorescence kinetic read; Potency, µM (top dose mostly 57.3 µM), for inactives: at the highest dose activity, negative = inhibition, usual class: inhibitors; 240,000 compounds, 0.54% hits;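 also: plate controls were vehicle for no effect and no enzyme for full effect; nearly all actives have a fitted effect of over 30% in size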
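RECQ1T1 50 nM; forked duplex (20 bp + 30-nt ss tails) 200 nM, ATP 2 mM final; pH 8.0, 2 mM MgCl2, 2.5 ug/ml poly(dI-dC); 15 min compound preincubation; discontinuous kinetic read over 2 h at RT.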
BLM helicase inh: blocks DNA unwinding by human BLM helicase; P54132; recombinant BLM DNA unwinding, fluorescence dequenching; Potency, µM (doses to about 56.1 µM), inactives show at the highest dose activity change, negative = inhibition, most hits filed as inhibitors; 350,000 compounds, 0.2% hits;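 also: plate controls were vehicle for no effect and no enzyme for full effect; nearly all actives have a fitted effect of over 35% in size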
APE1 dye cs: displaces fluorescent dye from DNA, flagging APE1 artifacts. DNA fluorescent dye displacement counterscreen, fluorescence. 480 compounds, 7% hits. Potency, µM (doses to about 28.5 µM), inactives show at the highest dose activity change, negative = inhibition, hits mostly inhibitors. AID 2564. shares compounds with APE1 inh-1;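 also: loss of thiazole orange fluorescence as the dye is displaced from duplex DNA; 0% = ThO with dsDNA and no compound and -100% = ThO without dsDNA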
Endo IV inh: counter-screen for APE1 inhibitors: inhibitors of E. coli endonuclease IV. shares compounds with APE1 inh-1. E. coli Endo IV, fluorogenic AP-site DNA cleavage. Potency, µM (doses to about 27.1 µM), for the others: top-dose activity change, negative = inhibition, most hits filed as inhibitors. 560 compounds, 4% hits. AID 2565;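 also: plate controls were uninhibited enzyme wells for no effect and no enzyme buffer wells for full effect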
APE1 inh-2: APE1 (human) endonuclease inhibition, confirmation. shares compounds with APE1 inh-1. purified APE1, fluorogenic abasic-site DNA cleavage. Potency, µM (highest dose often 57.1 µM), for inactives: at the top dose activity change, negative = inhibition, hits mostly inhibitors. 750 compounds, 44% hits. AID 2572; also: nearly all actives have a fitted effect of over 30% in size
APE1 FP: compounds that displace a DNA probe from human APE1; Potency, µM (doses to about 28.5 µM), for inactives: top-dose activity, negative = inhibition, most hits filed as inhibitors; 480 compounds, 7% hits; shares compounds with APE1 inh-1; AID 2573; APE1 binding to TAMRA-labelled double-stranded DNA, fluorescence polarization displacement
The depositor's hits bear a star; ? = inconclusive; . = no result given; [ ] = dose if it differs, or a comment. An excerpt weighted towards active compounds, which were near 0.87% of everything screened. Calls follow the shape of the dose curve; as a rule, active = well fitted curve in the direction sought with a large enough effect; inconclusive = small, poorly fitted or top-dose-only effect, or another doubt; inactive = no such curve, though single readings can be large; an effect the other way counts as inactive or inconclusive. Unless noted, % is scaled to controls: 0 for no effect and ±100 for the full control effect; potency is read from the fitted curve at half-maximal effect.

SMILES	APE1 inh-1	FEN1 inh	WRN helicase inh	RECQ1 helicase	BLM helicase inh	Endo IV inh	APE1 inh-2	others
CCCOc1ccccc1-c1nc2n[nH]nc2c(=O)[nH]1	-5%	-7%	6%	16%	-13%	8%[57.1 µM]	1%	APE1 dye cs=-7%[57.1 µM];APE1 FP=22%[57.1 µM]
Cc1ccc(C(=O)O)cc1-c1ccc(/C=C2\SC(=O)N(CC(=O)Nc3ccccc3)C2=O)o1	?	50µM*	?	-17%	-6%	.	40µM*
Cc1ccc(Cn2c(=O)n(CCCCC(=O)NCCc3ccc(Cl)cc3)c(=O)c3ccccc32)cc1	.	19%	.	.	-6%	.	.
O=C(O)c1cccc(NC(=S)NC(NC(=O)c2cccc([N+](=O)[O-])c2)C(Cl)(Cl)Cl)c1 (centres undefined)	?	-9%	?	0%	-10%	.	?
COc1ccccc1-n1c(SCC(=O)Nc2ccc(C)cc2)nc(O)cc1=O	2%	11%	-2%[57.1 µM]	-3%	0%	.	.
COc1ccc2c(c1)OC(C)(C)C(c1ccccc1)C2c1ccc(OCCN2CCCC2)cc1 (centres undefined)	.	.	.	.	0%	.	.
Cc1nc(N=Nc2cc(S(=O)(=O)O)c3cc([N+](=O)[O-])cc(S(=O)(=O)O)c3c2)c(COP(=O)(O)O)c(C=O)c1O	2.5µM*	7.5µM*	.	?	72%	25µM*	1.1µM*
O=S(=O)(c1ccc(F)cc1)N(Cc1nc(-c2ccc(Cl)cc2)no1)C1CCCCC1	.	15%	.	.	-6%	.	.
C[N+]1(CC(=O)c2ccc(I)cc2)CCCc2ccccc21 (centres undefined)	.	-11%	.	.	.	.	.
O=C(Cc1csc(N2CCOCC2)n1)N/N=C/c1ccc(O)c(O)c1O	2.2µM*	?	22µM*	?	-12%	92%	?	APE1 dye cs=?;APE1 FP=4%
CC(C)(C)Nc1nc(C#N)nc(Nc2ccccc2)n1	-1%	.	.	-1%	-11%	.	.
Nc1ccc(NC(=O)c2ccc(C(=O)Nc3ccc(N)cc3)cc2)cc1	0%	-6%	-19%	-21%	5%	.	?
CCOc1cc(/C=N/Nc2cc(C)nc(-n3nc(C)cc3C)n2)ccc1O	3%	12%	-14%	-1%	-5%	.	-22%
Cc1ccc(CN2CCCn3nc(C(=O)NCc4ccc(OC(C)C)cc4)cc3C2=O)cc1	.	-6%	.	.	-1%	.	.
Cc1cc(C=O)c(C)n1-c1cccc(C(=O)O)c1	22µM*	2%	-15%[11.6 µM]	-18%	4%	3%	16µM*	APE1 dye cs=1%;APE1 FP=2%
Cc1ccc(NC(=O)CSc2nc(NS(=O)(=O)c3ccccc3)cc(=O)[nH]2)cc1	?	79µM*	50µM*	?	?	.	-38%
